OTUD3 block: inhibitors of human OTUD3 deubiquitinase | OTU domain-containing protein 3 (Homo sapiens), Q5T2D3 | 47,000 compounds, 0.7% hits | purified OTUD3, Ub-rhodamine fluorescence, 2 h | inhibition, % at 25 µM
USP28 inh: inhibitors of human USP28 deubiquitinase | purified USP28, Ub-rhodamine cleavage fluorescence, 30 min | AID 1645857, 2021 | inhibition, % at 25 µM | 47,000 compounds, 3% hits | Ubiquitin carboxyl-terminal hydrolase 28 (Homo sapiens), Q96RU2
USP17 block: inhibitors of human USP17 deubiquitinase. inhibition, % at 50 µM. AID 1645855, 2021. 47,000 compounds, 6.5% hits. purified USP17, Ub-rhodamine cleavage fluorescence, 3 h. Ubiquitin carboxyl-terminal hydrolase 17-like protein 5 (Homo sapiens), A8MUK1
Target sequence (A8MUK1 whole entry, looked up): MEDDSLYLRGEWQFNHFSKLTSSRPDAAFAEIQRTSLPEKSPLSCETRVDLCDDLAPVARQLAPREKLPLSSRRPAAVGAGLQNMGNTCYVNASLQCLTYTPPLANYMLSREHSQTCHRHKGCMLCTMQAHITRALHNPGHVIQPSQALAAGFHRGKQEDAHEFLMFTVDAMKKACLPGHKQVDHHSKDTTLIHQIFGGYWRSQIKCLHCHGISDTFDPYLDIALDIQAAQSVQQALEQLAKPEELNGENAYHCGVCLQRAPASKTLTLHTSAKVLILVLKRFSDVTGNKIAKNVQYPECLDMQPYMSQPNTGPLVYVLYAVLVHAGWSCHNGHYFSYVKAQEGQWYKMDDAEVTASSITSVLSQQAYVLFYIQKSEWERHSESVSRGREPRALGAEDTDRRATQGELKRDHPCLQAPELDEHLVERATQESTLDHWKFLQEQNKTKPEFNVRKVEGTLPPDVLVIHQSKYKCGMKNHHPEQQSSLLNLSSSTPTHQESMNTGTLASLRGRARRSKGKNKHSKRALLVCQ
USP30 block: inhibitors of human USP30 deubiquitinase | Ubiquitin carboxyl-terminal hydrolase 30 (Homo sapiens), Q70CQ3 | purified USP30, Ub-rhodamine cleavage fluorescence | inhibition, % at 25 µM | 47,000 compounds, 5.3% hits
A number is an active result; i = inactive; nt = no result shown. Sampled rows, rich in hits. Any-hit rate of the full collection: about 12%. No stated cut-off is given here; in the data, active means inhibition above about 30%; inactive means the rest.

SMILES | OTUD3 block | USP28 inh | USP17 block | USP30 block
COc1ccc(OC)c(NC(=O)CN2CCC(c3nc4ccccc4[nH]3)CC2)c1 | i | i | i | i
COc1ccc(-n2cc(-c3ccccc3)c3c(NC4CC4)ncnc32)cc1 | i | i | i | i
O=C(NCc1ccccc1)C(c1ccc(F)cc1)N(C(=O)CCN1CCc2ccccc21)c1ccc2c(c1)OCO2 (stereo not drawn) | i | i | i | i
COc1cc(-c2cc(C(=O)Nc3cc(C)[nH]n3)c3ccccc3n2)cc(OC)c1OC | i | i | 38.8 | 51.3
Cc1cc2nc(Oc3cccc(C(F)(F)F)c3)c3ccccc3n2n1 | i | i | 35 | 49
COc1ccc2nc(SCC(=O)Nc3ccc(NC(C)=O)cc3)n(S(=O)(=O)c3ccc(Cl)cc3)c2c1 | i | i | i | i
O=C1N(c2ccccc2)C2CS(=O)(=O)CC2N1c1ccc(F)cc1 (stereo not drawn) | i | i | i | i
N#Cc1c(SCCO)nc(N2CCCC2)c2c1CCCC2 | i | 62 | i | i
CN1C[C@@]23CN(C(=O)C4CCC4)C[C@@H](C[C@@H]2S1(=O)=O)O3 | i | i | i | i
N=C1C(c2nc3ccccc3s2)=C(O)CN1Cc1ccc(F)cc1 | i | i | 51 | i
COc1cccc(-c2cncc(C3CNCCO3)n2)c1 (stereo not drawn) | i | i | i | i
Cc1nc(-c2cccs2)cc(-c2cccc(Cl)c2)c1C#N | i | i | i | 37
COc1ccc(-c2nc3sc4c(c3c(=O)[nH]2)CCCCCC4)c(OC)c1 | i | i | 31 | 34
COc1ccccc1NC(=O)N(CCCN1CCOCC1)Cc1cc2cc(OC)c(OC)cc2[nH]c1=O | i | i | i | i
O=C(CCCC(=O)c1ccccc1)Nc1ccc(F)cc1Cl | i | i | 30 | i
Cc1ccc(S(=O)(=O)N2CCC(C(=O)Nc3nc4c(F)cccc4s3)CC2)cc1 | i | i | i | i
CC(=O)N1CC[C@@H]2CN(CCC(C)C)S(=O)(=O)[C@@H]2CC1 | i | i | i | i
O=c1[nH]c(C2CCN(S(=O)(=O)c3ccc(S(=O)(=O)NC4CCCCC4)cc3)CC2)nc2c1nnn2Cc1ccc(F)cc1 | i | 43.7 | 46.6 | 39.7
O=S(=O)(c1ccc(F)cc1)N1C[C@@H]2c3nccn3-c3ccccc3[C@@H]2C1 | i | i | i | i
CCCCCCCC/C=C\CCCCCCCC(=O)O | i | i | i | i
Cc1cc(=O)oc2cc(OCC(=O)NCc3ccncc3)ccc12 | i | i | i | i
CCn1c(Cn2cccn2)nc2cc(NC(=O)c3ccccc3C)ccc21 | i | 46 | i | i
C#CCn1cc(CN2CCc3c(nc(C)[nH]c3=O)C2)c2ccccc21 | i | i | i | i
CNC(=O)Cn1cnc2c(c(C)c(C)n2-c2ccc(Cl)cc2)c1=O | i | i | 50 | i
CCN(CC)c1ncnc2c1cnn2-c1ccc(C)cc1C | i | i | i | i
SMILES | OTUD3 block | USP28 inh | USP17 block | USP30 block
Cc1cnc(NC(=O)CNC(=O)c2ccccc2F)s1 | i | i | i | i
Cc1c(C)n(-c2ccccc2)c2ncn(CC(=O)NCc3ccc(F)cc3)c(=O)c12 | i | i | i | 40
O=C(Nc1ccccc1)N1CCc2[nH]cnc2C1c1ccccn1 (stereo not drawn) | i | i | i | i
COc1cc2cc(CN(C(=O)Nc3ccccc3Cl)C3CCCC3)c(=O)[nH]c2cc1OC | i | i | i | i
O=C1N(Cc2ccccn2)C(=O)C2(Cc3ccccc3)CCN(Cc3ccccn3)CCN12 (stereo not drawn) | i | i | i | i
COc1ccc(-c2nc(-c3nnn(Cc4ccccc4)c3C)no2)cc1OC | i | i | i | i
Cc1ccc(C(C)C)cc1OCCOCCN1CCNCC1 | i | 60 | i | i
CC(C)(c1nnnn1-c1cccc(C(F)(F)F)c1)N1CCOCC1 | i | i | i | i
Cc1ccc(NC(=O)Nc2ccc(C)n(CC(=O)Nc3ccccc3)c2=O)cc1 | i | nt | 89 | nt
Cc1ccc(NC(=O)N2CCC3(CC2)NC(=O)N(Cc2ccc(F)cc2)C3=O)c(C)c1 | i | i | i | i
O=C(Nc1ccc(Cl)cc1)c1cc(CN2CCCC2)on1 | i | i | i | i
O=C(O)c1nnn(-c2cccc(F)c2)c1-c1ccccn1 | i | i | i | i
Cc1c(C(=O)N(C)c2nc3c(s2)CCc2occc2-3)oc2ccccc12 | 36.0 | 39.9 | 79.1 | 66.4
CC(C)[C@H]1CC[C@@]2(CO2)[C@H]2C(=O)OCC(C(=O)O)=C[C@H]12 | 55 | 71 | 73 | 64
CCCc1noc(-c2ccc(-n3ncc(C(=O)N4CCN(C)CC4)c3C)nc2)n1 | i | i | i | 30
CN(Cc1ccccc1)C(=O)C1c2ccccc2C(=O)N(C)C1c1cccs1 (stereo not drawn) | i | i | i | i
COc1cccc(C2(NC(=O)c3cncnc3)CCCC2)c1 | i | i | nt | i
Cc1nc(Nc2ccc(Cl)cn2)sc1C(=O)NC1CCCC1 | i | i | i | i
Cc1nc(-c2ccccc2)sc1C(=O)/C=C/c1ccccc1[N+](=O)[O-] | i | i | i | 38
Cc1sc(NC(=O)CN2CCc3ccccc3C2)nc1-c1ccc2c(c1)CCN2C(=O)c1cccc(F)c1 | i | i | i | i
Cc1ncc(CN2CCc3nc(-c4ccccn4)[nH]c(=O)c3C2)n1C | i | i | i | i
CCCCc1nc2sc3c(SCC(=O)Nc4ccc(OC)cc4)ncnc3c2c2c1CCC2 | i | i | i | 48
Fc1ccc(Cn2ccc(-c3cnc(-c4ccccc4)s3)n2)cc1 | i | 61.9 | i | i
COC(=O)c1cc(NC(=O)Nc2ccc(OC(F)(F)F)cc2)ccc1N1CCOCC1 | i | 32.4 | i | i
CCNc1nc(SCc2ccc(C)cc2)nc2c1CCCC2 | i | i | i | 39
SMILES | OTUD3 block | USP28 inh | USP17 block | USP30 block
COc1ccc(-c2nnn(CC(=O)NCCc3ccccc3)n2)cc1OC | i | i | 47 | i
O=C(Nc1cc(S(=O)(=O)N2CCOCC2)ccc1N1CCOCC1)c1cc2c(s1)CCCC2 | i | i | i | 30
Cc1ccc(NC(=O)/C=C/c2cccc(C(F)(F)F)c2)c(O)c1 | i | i | 58 | 45
O=C(NC1CC1)c1nc(-c2ccc3[nH]ccc3c2)no1 | i | i | i | i
CC(=O)O[C@@H]1/C=C(/C)[C@H](OC(=O)c2ccc(O)cc2)C/C=C(/C)CCCC1(C)C | i | i | 31 | i
Cc1ccc(-c2nnc(-n3ncc(C#N)c3N)c3ccccc23)cc1C | i | i | 62.5 | i
O=C(CSc1ccc(-c2ccccc2)nn1)Nc1ccc(F)c([N+](=O)[O-])c1 | i | i | i | i
O=C(NCc1ccc2c(c1)OCO2)c1nc(-c2ccccc2)n(-c2ccccc2)n1 | i | i | i | 55
O=C(CSc1nc2ccccc2n1S(=O)(=O)c1ccc(Br)cc1)Nc1ccc([N+](=O)[O-])cc1Cl | i | 54 | i | i
O=C(CSc1ccc(-c2cccc([N+](=O)[O-])c2)nn1)Nc1cccc(F)c1 | i | 40 | 79 | 45
COc1ccccc1OCC(O)CNc1c(C)c(C)nc2cc(-c3nccn3C)nn12 (stereo not drawn) | i | i | i | i
